From PubChem BioAssay (EPA / NIEHS)
The source made the active and inactive calls. Rule for the calls: active = hit-call score of the fitted dose curve at least 0.9, where 1 is the maximum; inactive = score below 0.9.

Experiments:
[1] = ATG_EGR_CIS: Attagene CIS-FACTORIAL HepG2 Assay for human Early Growth Response 1 (EGR1) (AID 2282938); conditions: HepG2 Attagene CIS-FACTORIAL EGR reporter mRNA; actives raise or lower the signal
Summary of the method: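 Read-out: fluorescent reporter-mRNA fragments resolved by capillary electrophoresis after RT-PCR, 24 h post-dose in transiently transfected HepG2. Endogenous transcription-factor activity reported via cis-element-regulated reporter units; gain or loss fitted relative to DMSO.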

[2] = ATG_M_19_CIS: Attagene CIS-FACTORIAL HepG2 Assay for M19 Transcription Factor (Internal Marker) (AID 2282939); conditions: HepG2 Attagene CIS-FACTORIAL M19 internal marker reporter; actives raise or lower the signal
Summary of the method: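 HepG2 cells transiently transfected with cis-regulated multiplexed reporter units, dosed 24 h. Reporter mRNA quantified by RT-PCR and capillary electrophoresis; internal background marker fitted bidirectionally versus DMSO.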

[3] = ATG_ERE_CIS: Attagene CIS-FACTORIAL HepG2 Assay for Estrogen Response Element (ERE) (AID 2282940); conditions: HepG2 ERE cis-reporter, Attagene RNA transcript; actives raise or lower the signal
Summary of the method: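 HepG2 cells transiently transfected with multiplexed cis-element reporter units, measuring endogenous transcription factor activity; ERE reporter mRNA quantified after 24 h exposure by RT-PCR, fluorescent labelling, HpaI digestion and capillary electrophoresis. Bidirectional change versus DMSO.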

[4] = ATG_Ets_CIS: Attagene CIS-FACTORIAL HepG2 Assay for human Erythroblast Transformation Specific (ETS) (AID 2282941); conditions: HepG2 ETS cis-reporter transcription; AC50: actives raise or lower the signal unless noted; outcome: actives raise or lower the signal unless noted
Summary of the method: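 Bidirectional fit versus DMSO of reporter mRNA signal, detected by RT-PCR and capillary electrophoresis in HepG2 cells transiently transfected with cis-element reporters and dosed 24 h.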

[5] = molecular target: Hepatocyte nuclear factor 3-beta (Homo sapiens) (UniProt Q9Y261); assay: ATG_FoxA2_CIS: Attagene CIS-FACTORIAL HepG2 Assay for human Forkhead box A2 (FOXA2) (AID 2282942); conditions: HepG2 cis-reporter transcription factor activity, 24 h; actives raise or lower the signal
Summary of the method: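 Readout: fluorescent reporter transcripts resolved by capillary electrophoresis after RT-PCR. Transiently transfected HepG2, 24 h compound exposure, endogenous TF activity at cis promoter elements. Gain or loss of signal fitted relative to DMSO.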

[6] = ATG_FoxO_CIS: Attagene CIS-FACTORIAL HepG2 Assay for human Forkhead box O (FoxO) (AID 2282943); conditions: HepG2 Attagene cis-reporter, FoxO element, mRNA; actives raise or lower the signal
Summary of the method: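 HepG2, transient MRTU transfection (cis element, endogenous TFs). Dose 24 h. TriZol RNA → oligo(dT) RT → PCR → 6-FAM primer extension → HpaI cut → CE. Gain/loss vs DMSO.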

[7] = ATG_GATA_CIS: Attagene CIS-FACTORIAL HepG2 Assay for human GATA Binding Protein (AID 2282944); conditions: HepG2 GATA cis-element reporter, Attagene multiplex mRNA; actives raise or lower the signal
Summary of the method: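 HepG2 cells transiently transfected with multiplexed cis-element reporter units measure endogenous GATA activity; after 24 h compound exposure, reporter mRNA quantified by RT-PCR and capillary electrophoresis. Changes fitted in both directions vs DMSO.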

[8] = ATG_GLI_CIS: Attagene CIS-FACTORIAL HepG2 Assay for human Zinc Finger Protein GLI1 (AID 2282945); conditions: HepG2, Attagene cis-factorial reporter mRNA, GLI element; actives raise or lower the signal
Summary of the method: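 Bidirectional curve fits relative to DMSO, using reporter mRNA levels from RT-PCR plus capillary electrophoresis. Cells were HepG2 transiently carrying cis-regulated reporter constructs, harvested 24 h after dosing.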

[9] = ATG_GRE_CIS: Attagene CIS-FACTORIAL HepG2 Assay for human Glucocorticoid Response Elements (GRE) (AID 2282947); conditions: HepG2 GRE cis-reporter, Attagene multiplex mRNA; AC50: actives raise or lower the signal unless noted; outcome: actives raise or lower the signal unless noted
Summary of the method: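 Reporter transcripts read by RT-PCR with capillary electrophoresis fluorescence after a 24 h chemical exposure of HepG2 cells transiently transfected with multiple cis-element reporter units. Gain or loss fitted against DMSO.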

[10] = ATG_ISRE_CIS: Attagene CIS-FACTORIAL HepG2 Assay for human Interferon Regulatory Factor 1 (IRF1) binding to an Interferon-Stimulated Response Element (ISRE) (AID 2282948); conditions: HepG2 ISRE cis-reporter (Attagene), mRNA transcription readout; actives raise or lower the signal
Summary of the method: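 Uses HepG2 liver cells transfected with cis-regulated reporters and measures mRNA 24 h post-dosing through RT-PCR, primer-extension labelling and capillary electrophoresis, with DMSO as negative control.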

[11] = ATG_M_32_CIS: Attagene CIS-FACTORIAL HepG2 Assay for M32 Transcription Factor (Internal Marker) (AID 2282949); conditions: HepG2 Attagene cis-factorial M32 reporter, mRNA; actives raise or lower the signal;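 note: background control marker of the multiplexed CIS panel rather than a real target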
Summary of the method: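 HepG2 human liver cells transiently transfected with cis-promoter-driven multiple reporter transcription units, dosed 24 h. Reporter mRNA quantified by RT-PCR, FAM-labelled primer extension, HpaI digest and capillary electrophoresis; bidirectional fit versus DMSO baseline.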

[12] = ATG_M_06_CIS: Attagene CIS-FACTORIAL HepG2 Assay for M06 Transcription Factor (Internal Marker) (AID 2282950); conditions: HepG2 Attagene CIS-FACTORIAL M06 internal marker reporter; actives raise or lower the signal
Summary of the method: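 Internal background marker within multiplexed cis-reporter HepG2 system. Cells transiently transfected, dosed 24 h; reporter mRNA measured by RT-PCR, HpaI digestion and capillary electrophoresis. Bidirectional fit relative to DMSO.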

[13] = molecular target: Hypoxia-inducible factor 1-alpha (Homo sapiens) (UniProt Q16665); assay: ATG_HIF1a_CIS: Attagene CIS-FACTORIAL HepG2 Assay for human Hypoxia Inducible Factor 1 (HIF1A) (AID 2282951); conditions: HepG2 Attagene cis-factorial HIF1a reporter transcription; actives raise or lower the signal
Summary of the method: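 RT-PCR/capillary electrophoresis fluorescence readout of reporter transcripts from endogenous-TF-driven cis elements in transfected HepG2 cells, 24 h exposure; activity fitted in both directions against DMSO controls.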

[14] = molecular target: Heat shock factor protein 1 (Homo sapiens) (UniProt Q00613); assay: ATG_HSE_CIS: Attagene CIS-FACTORIAL HepG2 Assay for human Heat Shock Transcription Factor 1 (HSE) (AID 2282953); conditions: HepG2 HSE cis-reporter, Attagene RNA transcription; actives raise or lower the signal
Summary of the method: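 HepG2 cells transfected with cis-promoter reporter units sensing endogenous transcription factor activity; reporter mRNA quantified 24 h post-dose by RT-PCR and capillary electrophoresis of 6-FAM-labelled products. Bidirectional fitting against DMSO.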

[15] = ATG_MRE_CIS: Attagene CIS-FACTORIAL HepG2 Assay for human Metal Responsive Element (MRE) (AID 2282954); conditions: HepG2 MRE cis-reporter transcription, Attagene multiplex; actives raise or lower the signal
Summary of the method: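 Endogenous MRE-dependent transcription read as reporter mRNA in transiently transfected human HepG2 cells at 24 h. RNA reverse-transcribed, PCR-amplified, labelled and resolved by capillary electrophoresis; gain or loss relative to DMSO.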

[16] = molecular target: Paired box protein Pax-6 (Homo sapiens) (UniProt P26367); assay: ATG_Pax6_CIS: Attagene CIS-FACTORIAL HepG2 Assay for human Paired Box 6 (PAX6) (AID 2282956); conditions: HepG2 CIS-FACTORIAL PAX6 reporter transcription, RNA readout; actives raise or lower the signal
Summary of the method: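 DMSO-referenced bidirectional fits of reporter mRNA fluorescence; HepG2 with transient cis-promoter MRTUs, 24 h post-dose, RT-PCR plus capillary electrophoresis detection.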

[17] = ATG_PXRE_CIS: Attagene CIS-FACTORIAL HepG2 Assay for human Pregnane X Receptor Element (PXRE) (AID 2282957); conditions: HepG2 Attagene CIS-FACTORIAL PXRE reporter, mRNA; actives raise or lower the signal
Summary of the method: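 Bidirectional activity, baselined to DMSO, derived from reporter mRNA fluorescence (RT-PCR plus capillary electrophoresis) in HepG2 cells bearing cis-promoter reporter units, 24 h exposure.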

[18] = molecular target: Bile acid receptor (Homo sapiens) (UniProt Q96RI1); assay: ATG_IR1_CIS: Attagene CIS-FACTORIAL HepG2 Assay for human Nuclear Receptor Subfamily 1 Group H Member 4 (NR1H4), IR1 submotif (AID 2282946); conditions: IR1 reporter transcription, actives raise or lower the signal
Summary of the method: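 HepG2 cells transiently transfected with multiplexed cis-element reporter units read endogenous transcription factor activity. After 24 h compound exposure, reporter mRNA was quantified by RT-PCR, fluorescent labelling, HpaI digestion and capillary electrophoresis; bidirectional fitting versus DMSO baseline.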

[19] = molecular target: Hepatocyte nuclear factor 6 (Homo sapiens) (UniProt Q9UBC0); assay: ATG_HNF6_CIS: Attagene CIS-FACTORIAL HepG2 Assay for human Hepatocyte Nuclear Factor 6 (HNF6) (AID 2282952); conditions: HepG2 Attagene cis-factorial HNF6 reporter transcription; actives raise or lower the signal
Summary of the method: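 Twenty-four-hour chemical treatment of reporter-transfected HepG2 cells precedes RNA isolation, DNase-treated reverse transcription and PCR of reporter sequences. Labelled fragments are sized by capillary electrophoresis and fitted bidirectionally versus DMSO.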

[20] = ATG_PBREM_CIS: Attagene CIS-FACTORIAL HepG2 Assay for human Phenobarbital-responsive Enhancer Module (PBREM) (AID 2282955); conditions: HepG2 PBREM cis-reporter, Attagene multiplexed transcription; actives raise or lower the signal
Summary of the method: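 Reporter mRNA read by RT-PCR, 6-FAM primer extension, HpaI digestion and capillary electrophoresis. Transfected HepG2 cells, 24 h compound exposure. Gain or loss of signal fitted bidirectionally relative to DMSO baseline.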

Chain of Heat shock factor protein 1 (Homo sapiens) (Q00613 whole entry, looked up): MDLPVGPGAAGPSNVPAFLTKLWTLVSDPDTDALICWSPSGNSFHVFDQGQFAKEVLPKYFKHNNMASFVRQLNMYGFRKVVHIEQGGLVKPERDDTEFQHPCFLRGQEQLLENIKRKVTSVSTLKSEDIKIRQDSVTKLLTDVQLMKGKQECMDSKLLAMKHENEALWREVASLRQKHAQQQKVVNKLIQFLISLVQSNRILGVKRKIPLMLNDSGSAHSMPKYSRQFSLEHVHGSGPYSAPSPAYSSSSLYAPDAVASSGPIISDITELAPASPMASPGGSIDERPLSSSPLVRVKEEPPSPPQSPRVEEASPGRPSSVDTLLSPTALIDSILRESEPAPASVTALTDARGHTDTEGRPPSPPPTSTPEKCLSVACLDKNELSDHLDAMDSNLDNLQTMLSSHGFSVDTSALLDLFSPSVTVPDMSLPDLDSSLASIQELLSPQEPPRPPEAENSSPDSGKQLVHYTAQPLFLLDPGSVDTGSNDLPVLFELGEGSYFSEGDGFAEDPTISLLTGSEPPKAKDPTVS
Chain of Hepatocyte nuclear factor 3-beta (Homo sapiens) (Q9Y261 whole entry, looked up): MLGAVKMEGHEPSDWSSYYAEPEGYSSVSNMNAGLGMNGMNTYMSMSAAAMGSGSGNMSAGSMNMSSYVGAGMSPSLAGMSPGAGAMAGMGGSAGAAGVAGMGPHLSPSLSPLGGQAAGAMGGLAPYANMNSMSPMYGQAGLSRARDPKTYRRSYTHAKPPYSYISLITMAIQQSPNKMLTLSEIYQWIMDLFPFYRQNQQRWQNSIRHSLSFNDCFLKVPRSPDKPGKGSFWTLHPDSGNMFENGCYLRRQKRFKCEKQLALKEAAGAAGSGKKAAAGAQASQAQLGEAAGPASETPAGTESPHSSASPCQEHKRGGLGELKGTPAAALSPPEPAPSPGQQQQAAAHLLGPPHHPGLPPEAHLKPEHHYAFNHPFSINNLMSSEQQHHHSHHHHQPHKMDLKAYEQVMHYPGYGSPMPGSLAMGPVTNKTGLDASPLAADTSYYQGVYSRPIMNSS
Chain of Hypoxia-inducible factor 1-alpha (Homo sapiens) (Q16665 whole entry, looked up): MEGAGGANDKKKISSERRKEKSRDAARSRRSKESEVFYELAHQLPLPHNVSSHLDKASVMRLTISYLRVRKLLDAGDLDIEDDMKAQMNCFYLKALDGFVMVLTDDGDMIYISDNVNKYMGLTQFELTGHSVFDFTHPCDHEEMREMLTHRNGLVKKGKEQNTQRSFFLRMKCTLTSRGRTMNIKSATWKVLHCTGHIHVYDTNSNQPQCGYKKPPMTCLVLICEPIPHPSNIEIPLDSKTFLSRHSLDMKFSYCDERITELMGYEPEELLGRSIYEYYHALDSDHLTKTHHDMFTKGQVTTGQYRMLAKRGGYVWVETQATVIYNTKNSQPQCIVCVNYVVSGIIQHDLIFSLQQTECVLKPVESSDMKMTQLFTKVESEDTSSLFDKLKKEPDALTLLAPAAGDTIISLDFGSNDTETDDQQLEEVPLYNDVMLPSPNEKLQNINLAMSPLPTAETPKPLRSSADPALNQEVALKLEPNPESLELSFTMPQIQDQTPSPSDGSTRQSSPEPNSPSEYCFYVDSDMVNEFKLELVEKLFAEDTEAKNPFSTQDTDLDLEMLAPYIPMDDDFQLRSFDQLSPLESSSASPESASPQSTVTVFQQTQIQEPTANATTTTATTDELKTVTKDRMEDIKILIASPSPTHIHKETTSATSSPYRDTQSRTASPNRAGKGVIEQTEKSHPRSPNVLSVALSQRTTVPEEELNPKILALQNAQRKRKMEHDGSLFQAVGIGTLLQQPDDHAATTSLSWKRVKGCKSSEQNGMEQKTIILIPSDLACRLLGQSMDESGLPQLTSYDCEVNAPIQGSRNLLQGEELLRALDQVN
Chain of Hepatocyte nuclear factor 6 (Homo sapiens) (Q9UBC0 whole entry, looked up, the tested form may be a part): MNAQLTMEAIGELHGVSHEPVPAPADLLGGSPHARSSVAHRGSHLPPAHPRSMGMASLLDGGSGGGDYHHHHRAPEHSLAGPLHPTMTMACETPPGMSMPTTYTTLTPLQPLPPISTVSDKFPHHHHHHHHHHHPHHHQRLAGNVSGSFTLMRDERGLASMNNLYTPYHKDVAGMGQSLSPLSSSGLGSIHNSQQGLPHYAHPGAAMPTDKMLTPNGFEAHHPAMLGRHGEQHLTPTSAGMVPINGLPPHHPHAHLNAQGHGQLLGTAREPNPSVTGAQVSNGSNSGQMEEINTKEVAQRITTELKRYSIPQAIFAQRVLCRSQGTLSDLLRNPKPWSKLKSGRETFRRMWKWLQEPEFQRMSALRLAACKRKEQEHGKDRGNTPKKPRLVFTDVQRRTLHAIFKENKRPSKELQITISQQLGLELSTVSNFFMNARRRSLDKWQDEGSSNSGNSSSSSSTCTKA
Chain of Bile acid receptor (Homo sapiens) (Q96RI1 whole entry, looked up): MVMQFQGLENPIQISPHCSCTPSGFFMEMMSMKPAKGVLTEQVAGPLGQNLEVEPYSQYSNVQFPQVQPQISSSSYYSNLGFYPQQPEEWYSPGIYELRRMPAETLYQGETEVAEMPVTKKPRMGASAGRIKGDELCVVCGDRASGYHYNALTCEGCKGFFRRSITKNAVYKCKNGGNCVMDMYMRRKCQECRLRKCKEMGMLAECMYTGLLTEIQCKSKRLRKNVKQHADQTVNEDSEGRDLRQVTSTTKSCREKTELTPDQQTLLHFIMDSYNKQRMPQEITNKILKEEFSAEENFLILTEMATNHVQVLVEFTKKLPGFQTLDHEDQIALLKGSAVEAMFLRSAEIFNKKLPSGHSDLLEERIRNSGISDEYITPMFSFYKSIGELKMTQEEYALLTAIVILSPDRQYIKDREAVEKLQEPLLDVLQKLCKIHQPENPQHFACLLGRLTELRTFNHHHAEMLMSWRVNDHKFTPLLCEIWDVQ
Chain of Paired box protein Pax-6 (Homo sapiens) (P26367 whole entry, looked up): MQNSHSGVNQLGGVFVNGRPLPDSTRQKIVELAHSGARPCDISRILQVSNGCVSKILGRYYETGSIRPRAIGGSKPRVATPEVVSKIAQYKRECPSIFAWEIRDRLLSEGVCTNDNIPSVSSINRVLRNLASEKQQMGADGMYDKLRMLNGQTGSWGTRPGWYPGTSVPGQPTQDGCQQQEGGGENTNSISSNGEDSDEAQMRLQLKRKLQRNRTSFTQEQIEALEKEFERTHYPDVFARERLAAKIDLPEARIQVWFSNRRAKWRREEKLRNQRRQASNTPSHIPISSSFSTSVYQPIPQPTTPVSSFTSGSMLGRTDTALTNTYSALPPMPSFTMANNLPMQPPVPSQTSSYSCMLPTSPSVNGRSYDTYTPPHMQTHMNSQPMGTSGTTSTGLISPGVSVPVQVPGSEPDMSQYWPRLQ

Cc1ccccc1OCC(=O)O
outcome [1]: inactive | outcome [2]: inactive | outcome [3]: inactive | outcome [4]: inactive | AC50 [5]: 26 µM (active) | outcome [6]: inactive | outcome [7]: inactive | outcome [8]: inactive | outcome [9]: inactive | outcome [10]: inactive | outcome [11]: inactive | outcome [12]: inactive | outcome [13]: inactive | outcome [14]: inactive | outcome [15]: inactive | outcome [16]: inactive | outcome [17]: inactive

Oc1c(Cl)cc(Cl)cc1Sc1cc(Cl)cc(Cl)c1O
outcome [1]: inactive | outcome [2]: inactive | outcome [3]: inactive | outcome [4]: inactive | outcome [5]: inactive | outcome [6]: inactive | outcome [7]: inactive | outcome [18]: inactive | outcome [9]: inactive | outcome [10]: inactive | outcome [11]: inactive | outcome [12]: inactive | outcome [13]: inactive | outcome [19]: inactive | AC50 [14]: 18.3 µM (active) | AC50 [15]: 11.5 µM (active) | outcome [20]: inactive | outcome [16]: inactive | AC50 [17]: 3.03 µM (active)

Cc1cccc2c1ccc1ccccc12
outcome [1]: inactive | outcome [2]: inactive | AC50 [3]: 10.2 µM (active) | outcome [4]: inactive | outcome [5]: inactive | outcome [6]: inactive | outcome [7]: inactive | outcome [18]: inactive | outcome [9]: inactive | outcome [10]: inactive | outcome [11]: inactive | outcome [12]: inactive | outcome [13]: inactive | outcome [19]: inactive | outcome [14]: inactive | outcome [15]: inactive | outcome [20]: inactive | outcome [16]: inactive | AC50 [17]: 27.4 µM (active)

CCCCc1ccc2ccccc2c1S(=O)(=O)O
outcome [1]: inactive | outcome [2]: inactive | outcome [3]: inactive | outcome [4]: inactive | outcome [5]: inactive | outcome [6]: inactive | outcome [7]: inactive | outcome [18]: inactive | outcome [9]: inactive | outcome [10]: inactive | outcome [11]: inactive | outcome [12]: inactive | outcome [13]: inactive | outcome [19]: inactive | outcome [14]: inactive | outcome [15]: inactive | outcome [20]: inactive | outcome [16]: inactive | AC50 [17]: 2.52 µM (active)

Nc1ccc(O)c(C(=O)O)c1
outcome [1]: inactive | outcome [2]: inactive | AC50 [3]: 12.3 µM (active) | outcome [4]: inactive | outcome [5]: inactive | outcome [6]: inactive | outcome [7]: inactive | outcome [8]: inactive | outcome [9]: inactive | outcome [10]: inactive | outcome [11]: inactive | outcome [12]: inactive | outcome [13]: inactive | outcome [14]: inactive | outcome [15]: inactive | outcome [20]: inactive | outcome [16]: inactive | outcome [17]: inactive

FCOC(C(F)(F)F)C(F)(F)F
outcome [1]: inactive | outcome [2]: inactive | outcome [3]: inactive | outcome [4]: inactive | outcome [5]: inactive | outcome [6]: inactive | outcome [7]: inactive | outcome [8]: inactive | outcome [9]: inactive | outcome [10]: inactive | outcome [11]: inactive | outcome [12]: inactive | outcome [13]: inactive | outcome [19]: inactive | outcome [14]: inactive | outcome [15]: inactive | outcome [20]: inactive | outcome [16]: inactive | outcome [17]: inactive
